The record followed here is PubChem BioAssay (EPA / NIEHS).

Results filed as inconclusive are left out. Activity calls are given as the source filed them. How the source made its calls, unless noted: active means hit-call score of the fitted dose curve at least 0.9, where 1 is the maximum; inactive means score below 0.9.

Test [1] is described as follows: CEETOX_H295R_ANDR: CeeTox H295R High-throughput Steroidogenesis Assay for Androstenedione (ANDR) (AID 2283436). The note with it: actives raise or lower the signal. An outline of the steps:
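Medium from 48 h chemical-treated H295R adrenal cells was extracted with MTBE and androstenedione measured by LC-MS/MS. Activity was fit in both directions relative to DMSO. Cytotoxic concentrations were re-tested after dilution until MTT viability reached ≥70%.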

A short description of test [2]: CEETOX_H295R_CORTIC: CeeTox H295R High-throughput Steroidogenesis Assay for Corticosterone (CORTIC) (AID 2283437). The note with it: actives raise or lower the signal. An outline of the steps: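 Medium corticosterone was quantified by tandem mass spectrometry following 48 hours of chemical exposure (0.1% DMSO) in human H295R cells previously stimulated 48 hours with 10 uM forskolin. Viability checked by MTT; chemicals diluted and retested when viability fell below 70%.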

The nature of test [3]: CEETOX_H295R_CORTISOL: CeeTox H295R High-throughput Steroidogenesis Assay for Cortisol (AID 2283438).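 Further: cortisol secreted into medium quantified by LC-MS/MS.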 The note with it: actives raise or lower the signal. An outline of the steps: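 Read-out: cortisol in culture medium by reverse-phase C18 HPLC with ESI-positive tandem MS, after MTBE liquid-liquid extraction. Cells: human adrenal H295R, forskolin-primed (10 uM, 48 h) before 48 h chemical exposure in 0.1% DMSO.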

Test [4] is described as follows: CEETOX_H295R_DOC: CeeTox H295R High-throughput Steroidogenesis Assay for DOC (AID 2283439). Particulars: actives raise or lower the signal. An outline of the steps:
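Human adrenocortical H295R cells, passages up to 10, received 10 uM forskolin for 48 h before chemical addition. After another 48 h exposure in 0.1% DMSO, secreted DOC was measured by LC-MS/MS, with gain or loss fitted against DMSO controls.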

Test [5] is described as follows: CEETOX_H295R_ESTRADIOL: CeeTox H295R High-throughput Steroidogenesis Assay for Estradiol (AID 2283440).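 Further: estradiol secreted into medium quantified by LC-MS/MS after dansyl derivatisation.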 Particulars: actives raise or lower the signal. In short, it runs like this: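 H295R adrenocortical cells were prestimulated with 10 uM forskolin for 48 h, then exposed to test chemical in 0.1% DMSO for 48 h. Medium estradiol was extracted with MTBE, dansyl-derivatized and quantified by HPLC-MS/MS; bidirectional fit versus DMSO.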

Test [6] in a line: CEETOX_H295R_ESTRONE: CeeTox H295R High-throughput Steroidogenesis Assay for Estrone (AID 2283441).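 Further: estrone secreted into medium measured by LC-MS/MS after dansyl derivatization.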 Particulars: actives raise or lower the signal. In short, it runs like this: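 Forskolin-stimulated H295R cells are treated 48 h with chemical, and estrone in the medium is measured by LC-MS/MS. Activity is fitted in both directions relative to DMSO controls, with chemicals diluted until MTT viability reaches at least 70%.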

Test [7] in a line: CEETOX_H295R_PROG: CeeTox H295R High-throughput Steroidogenesis Assay for Progesterone (PROG) (AID 2283442). The note with it: actives raise or lower the signal. In short, it runs like this:
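H295R human adrenal cells were prestimulated with 10 uM forskolin for 48 h, then exposed to test chemical (0.1% DMSO final) for 48 h. Medium progesterone was MTBE-extracted and quantified by HPLC-MS/MS, with bidirectional fitting against DMSO.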

Test [8] can be described thus: CEETOX_H295R_TESTO: CeeTox H295R High-throughput Steroidogenesis Assay for Testosterone (TESTO) (AID 2283457). The note with it: actives raise or lower the signal. In short, it runs like this:
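H295R human adrenal cells in DMEM/F12 with ITS+ and Nu-Serum, exposed to chemicals for 48 h. Testosterone in medium measured by MTBE extraction, reverse-phase HPLC-MS/MS; bidirectional fit versus DMSO baseline. MTT viability checked in same wells.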

A short description of test [9]: ATG_XTT_Cytotoxicity: Cytotoxicity Assessment in the Attagene TRANS-FACTORIAL HepG2 Assay (AID 2283584; active means hit-call score of the fitted dose curve at least 0.9, where 1 is the maximum;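 on AC50: cells exposed to compound for 24 h before reading; active means loss of viability signal versus DMSO baseline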). An outline of the steps: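 HepG2 human liver cells, transiently transfected with multiple GAL4-UAS reporter units, were dosed and read at 24 h by XTT as cell number. Loss of signal was fitted relative to DMSO negative control baseline.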
Test [10] is described as follows: CEETOX_H295R_MTT_cell_viability: Viability Assessment in the CeeTox HT-H295R MTT Assay (AID 2283718). In short, it runs like this:
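MTT reduction (0.5 mg/ml, 4 h at 37 C; absorbance at 570 and 650 nm) gave viability as background-corrected percent change versus controls. H295R cells had 48 h forskolin (10 uM) prestimulation, then 48 h chemical exposure at 0.1% DMSO.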

In test [11] the target is Cellular tumor antigen p53 (Homo sapiens) (UniProt P04637). In words: TOX21_p53_BLA_p2_ratio: Tox21 HCT-116 p53 Agonism Beta-lactamase Assay, Ratio, Phase 2 (AID 2283592; active means hit-call score of the fitted dose curve at least 0.9, where 1 is the maximum). In short, it runs like this: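 Ratio endpoint: beta-lactamase cleavage of CCF4-AM, blue (460 nm) over green (530 nm). HCT116 reporter line; 16 h treatment, 37C; substrate 2 h RT.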
Sequence of Cellular tumor antigen p53 (Homo sapiens) (P04637 whole entry, looked up): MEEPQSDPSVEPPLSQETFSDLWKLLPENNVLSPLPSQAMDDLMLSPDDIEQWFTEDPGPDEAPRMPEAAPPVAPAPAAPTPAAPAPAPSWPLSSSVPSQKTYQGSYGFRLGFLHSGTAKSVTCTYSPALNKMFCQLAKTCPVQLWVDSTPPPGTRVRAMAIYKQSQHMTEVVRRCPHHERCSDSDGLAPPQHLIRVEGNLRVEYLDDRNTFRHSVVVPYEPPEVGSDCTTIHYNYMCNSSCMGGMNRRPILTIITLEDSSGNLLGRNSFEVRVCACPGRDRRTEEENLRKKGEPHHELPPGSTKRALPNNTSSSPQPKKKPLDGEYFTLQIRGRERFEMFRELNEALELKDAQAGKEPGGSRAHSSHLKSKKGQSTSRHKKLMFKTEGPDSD
Test [12] in a line: TOX21_p53_BLA_p3_viability: Viability Assessment in the Tox21 HCT-116 p53 Agonism Beta-lactamase Assay, Phase 3 (AID 2283593; active means hit-call score of the fitted dose curve at least 0.9, where 1 is the maximum;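 further: cells exposed to compound for 16 h before reading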). In short, it runs like this: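 Cellular ATP was quantified by CellTiter-Glo luminescence, read after 30 min at room temperature. Beforehand, HCT116 cells (4000/well) received compound 5 h post-seeding, 217-fold diluted from DMSO, then incubated 16 h at 37C.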

Test [13] has as its target Cellular tumor antigen p53 (Homo sapiens) (UniProt P04637). Description: TOX21_p53_BLA_p3_ratio: Tox21 HCT-116 p53 Agonism Beta-lactamase Assay, Ratio, Phase 3 (AID 2283596; active means hit-call score of the fitted dose curve at least 0.9, where 1 is the maximum). In short, it runs like this:
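Cells were seeded at 4000/well, rested 5 h at 37C, then dosed with DMSO compound solutions (217-fold dilution) for 16 h. CCF4-AM substrate was loaded for 2 h at room temperature, and the 460/530 nm emission ratio was fitted for gain of signal versus DMSO.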

A short description of test [14]: TOX21_p53_BLA_p4_viability: Viability Assessment in the Tox21 HCT-116 p53 Agonism Beta-lactamase Assay, Phase 4 (AID 2283597; active means hit-call score of the fitted dose curve at least 0.9, where 1 is the maximum;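 further: hits lower the luminescence signal meaning cytotoxicity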). In short, it runs like this: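 Cytotoxicity was inferred from loss of CellTiter-Glo luminescence. HCT116 cells had been dosed with compounds after 5 h plating, incubated 16 h at 37C and 5% CO2, and exposed to the CCF4-AM substrate for 2 h.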

The target in test [15] is Cellular tumor antigen p53 (Homo sapiens) (UniProt P04637). Description: TOX21_p53_BLA_p5_ratio: Tox21 HCT-116 p53 Agonism Beta-lactamase Assay, Ratio, Phase 5 (AID 2283599; active means hit-call score of the fitted dose curve at least 0.9, where 1 is the maximum). An outline of the steps:
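Beta-lactamase reporter ratio (blue 460 nm over green 530 nm, 405 nm excitation) after 2 h CCF4-AM loading, in HCT-116 cells exposed 16 h at 37 C to compounds pinned at 217-fold dilution. Increases relative to DMSO baseline scored.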

Test [16] is described as follows: TOX21_p53_BLA_p5_viability: Viability Assessment in the Tox21 HCT-116 p53 Agonism Beta-lactamase Assay, Phase 5 (AID 2283600; active means hit-call score of the fitted dose curve at least 0.9, where 1 is the maximum). In short, it runs like this: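 Luciferase-coupled ATP quantitation of cells treated for 16 h (37C, 5% CO2) with test chemicals delivered in DMSO via a 217-fold dilution; 4000 cells/well; reagent incubated 30 min at room temperature before luminescence reading.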

The target of test [17] is Cellular tumor antigen p53 (Homo sapiens) (UniProt P04637). In words: TOX21_p53_BLA_p4_ratio: Tox21 HCT-116 p53 Agonism Beta-lactamase Assay, Ratio, Phase 4 (AID 2283601; active means hit-call score of the fitted dose curve at least 0.9, where 1 is the maximum). An outline of the steps: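 Signal is the blue/green (460nm/530nm) ratio of cleaved versus uncleaved CCF4-AM substrate, read after 2 h substrate loading. Cells were HCT116 carrying the p53-responsive beta-lactamase reporter, dosed 16 h at 37C, 5% CO2; CellTiter-Glo measured in parallel.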

The subject of test [18] is Thyroperoxidase (TPO), gene 54314. In words: CCTE_Simmons_AUR_rTPO: CCTE's Amplex UltraRed Assay for Thyroperoxidase (TPO) Inhibition, Simmons Lab (AID 2283662; active means hit-call score of the fitted dose curve at least 0.9, where 1 is the maximum;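 further: potency for loss of signal meaning inhibition of peroxidase activity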). An outline of the steps:
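Cell-free peroxidase activity assay using rat thyroid gland microsomes with excess H2O2 (300 uM) and 25 uM Amplex UltraRed. Compounds tested from 5 nM to 87.5 uM; fluorescence measured after 30 min at 37C, analysed relative to DMSO baseline.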

A short description of test [19]: CCTE_Simmons_CellTiterGLO_HEK293T: Viability Assessment in CCTE's Assays for Thyroperoxidase (TPO) Inhibition, Simmons Lab (AID 2283665; active means hit-call score of the fitted dose curve at least 0.9, where 1 is the maximum;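 further: cells exposed to compound for 24 h before readout; actives reduce ATP signal below DMSO vehicle meaning cytotoxicity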). An outline of the steps:
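Luminescent ATP readout (CellTiter-Glo, 20 min at room temperature) after 24 hr exposure of HEK293T cells to 5 nM–87.5 uM final compound; signal loss relative to DMSO vehicle indicated cytotoxicity; dichlone titrated as positive control.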

Take `Cc1cccc(C)n1`: the result in test [1], in test [2], in [3], in test [4], in [5] and in test [6] was inactive. Moreover, the compound was classed as inactive in test [7], in test [8], in [9] and in test [10].

Consider `CC1CCCCC1`, for which the compound was called inactive in [1], in [2], in test [3], in test [4], in [5] and in test [6]. The outcome in test [7], in test [8], in test [9] and in test [10] was inactive.

As to `O=C(c1ccccc1)c1ccc(Cl)cc1`, the outcome in [1], in test [2], in [3], in test [4], in [7] and in test [8] was inactive. In addition, the compound was called inactive in [10].

Regarding `CC(=O)c1ccccc1N`, the compound was classed as inactive in test [9].

In the case of `O=C1C=CC(=O)N1c1ccccc1`, the compound was classed as inactive in test [1], in test [2], in [3], in [4], in [5] and in test [6]. Further, the compound was called inactive in [7], in [8], in test [9] and in test [10]. Moreover, the AC50 is 80.4 µM (active) in [11]; 87.1 µM (active) in test [12]; 86.8 µM (active) in test [13]; 84.5 µM (active) in [14]; 85.3 µM (active) in [15]; 74.9 µM (active) in [16]. The AC50 in test [17] was 77.5 µM (active).

For the compound `OCCCCl`, the result in test [9] was inactive.

Turning to `CCCCCCCCCCCCC[N+](C)(C)Cc1ccccc1`, the AC50 is 0.307 µM (active) in [1]; 0.337 µM (active) in test [4]; 0.159 µM (active) in test [7]; 31.7 µM (active) in [9]; 25.5 µM (active) in [18]; 9.42 µM (active) in test [19]. For the same compound, the outcome in [2], in [3], in test [5], in [6], in test [8] and in test [10] was inactive.

As to `Nc1cccnc1N`, the compound was called inactive in test [2], in test [3], in [4], in test [7], in [9] and in [10].

As to `CN1CN(C)CN(C)C1`, the call in test [2], in test [3], in [4], in [5], in test [6] and in test [7] was inactive. Besides, the result in [9] and in [10] was inactive.

In the case of `CCc1cccc(C)c1N(C(=O)C(=O)O)C(C)COC` (stereo not drawn), in test [9], the compound was called inactive.

For the compound `Oc1ccc2c(c1)CCC2`, the compound was classed as inactive in [1], in test [2], in test [3], in [4], in [6] and in test [8]. Also, the call in [9] and in test [10] was inactive. The AC50 in [5] is 39.1 µM (active).

On to `CCN(CC)c1ccc(C=O)cc1`, for which the compound was classed as inactive in test [1], in test [2], in [3], in test [5], in test [6] and in test [7]. Also, the outcome in test [8], in test [9] and in [10] was inactive. The AC50 in test [4] is 59.2 µM (active).

Regarding `CC(=O)C=O`, in [9], the compound was classed as inactive.
